Data on 40 molecules can be found in PubChem BioAssay (Tox21).

Inconclusive results are not listed. A call without a number means that no potency is given here. Unmarked numbers belong to inactive results. The source made the active and inactive calls. The call rests on the fitted dose curve; in most records, active means well fitted inhibition curve with a large enough effect in the repeat runs; inconclusive means weak or mixed curves; inactive means no such curve, though single readings can be large or run the other way.

Chain of Estrogen receptor (Homo sapiens) (P03372 whole entry, looked up): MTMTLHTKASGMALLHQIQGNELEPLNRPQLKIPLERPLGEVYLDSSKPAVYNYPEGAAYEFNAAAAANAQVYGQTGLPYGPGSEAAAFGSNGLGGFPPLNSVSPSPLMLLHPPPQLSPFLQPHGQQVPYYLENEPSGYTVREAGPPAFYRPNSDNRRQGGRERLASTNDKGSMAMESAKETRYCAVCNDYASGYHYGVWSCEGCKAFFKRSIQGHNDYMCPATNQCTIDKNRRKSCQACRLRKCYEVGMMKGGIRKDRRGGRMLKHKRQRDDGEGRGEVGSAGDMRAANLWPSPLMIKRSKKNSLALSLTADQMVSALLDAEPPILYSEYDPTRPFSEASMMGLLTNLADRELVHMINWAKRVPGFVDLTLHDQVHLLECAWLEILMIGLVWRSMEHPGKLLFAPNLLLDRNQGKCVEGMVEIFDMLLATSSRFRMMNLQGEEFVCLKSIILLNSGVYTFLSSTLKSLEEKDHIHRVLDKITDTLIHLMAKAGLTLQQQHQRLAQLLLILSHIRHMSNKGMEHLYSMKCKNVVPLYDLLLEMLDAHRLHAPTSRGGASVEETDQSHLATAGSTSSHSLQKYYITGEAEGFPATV

The target in the assay is Estrogen receptor (Homo sapiens) (UniProt P03372). Briefly: qHTS assay to identify small molecule antagonists of the estrogen receptor alpha (ER-alpha) signaling pathway using the BG1 cell line in the presence of 0.1 nM 17-beta-estradiol (AID 1259244). Further: nearly all actives have a fitted effect of over 50% in size. Particulars: VM7Luc4E2 (BG1) ERE-luciferase, antagonist mode, 0.1 nM E2, 22 h; series mostly up to 92.4 µM. An excerpt:
National Center for Advancing Translational Sciences [NCATS]
NIH Chemical Genomics Center [NCGC]
U.S. Environmental Protection Agency [EPA]
National Institutes of Environmental Health Sciences [NIEHS]
National Toxicology Program [NTP]
U.S. Food and Drug Administration [FDA]
Estrogen receptor (ER), a member of the nuclear hormone receptor plays an important role in development, metabolic homeostasis and reproduction. Two subtypes of ER, ER-alpha and ER-beta, have similar expression patterns with some uniqueness in both types. Endocrine disrupting chemicals (EDCs) and their interactions with steroid hormone receptors like ER causes disruption of normal endocrine function. Therefore, it is important to understand the effect of environmental chemicals in ER signaling pathway. For identifying ER antagonists, VM7Luc4E2 cell line was used to screen against Tox21 compound libraries.
VM7Luc4E2 cell line (provided by Denison MS, University of California) endogenously express full-length ER-alpha and is stably transfected with a plasmid containing four estrogen responsive elements (ERE) upstream of a luciferase reporter gene. The current screening for identification of ER-alpha inhibitors against Tox21 compound libraries used lower concentration (0.1 nM) of 17beta-Estradiol as a stimulator.
Tox21 Assay Protocol Summary:
VM7Luc4E2 cells were cultured in phenol red free assay medium containing 10% charcoal stripped FBS for 5 days prior to the assay. The cells were dispensed at 4,000 cells/well in 4 uL of assay medium into white wall/solid-bottom 1536-well plates (Corning Life Sciences, Corning, NY) using a Multidrop Combi (ThermoFisher Scientific, Waltham, MA) dispenser. After the assay plates were incubated at 37C and 5% CO2 for 24 hr, 23 nL of compounds dissolved in DMSO, positive controls or DMSO only was transferred to the assay plates by a Pintool station (Kalypsys, San Diego, CA). The transfer of compounds was followed by the addition of 1 uL of 0.1 nM (final concentration) agonist (17beta-Estradiol)/assay medium using a Flying Reagent Dispenser (FRD, Aurora Discovery, San Diego, CA). The plates were incubated at 37C and 5% CO2 for 22 hr. For luciferase reporter gene assay, 4 uL of ONE-Glo reagent (Promega Corporation, Madison, WI) was added to each well using the FRD and after 30 min incubation at room temperature luminescence intensity was measured using ViewLux plate reader (PerkinElmer, Shelton, CT).
(In general: qHTS replaces the single test concentration by a dilution series.)
`Cc1cc(C)c(C)c(O)c1`: the Potency entry was “inactive”.
As to `NC(=O)c1ccccc1`, the Potency result was “inactive”.
Still for that read-out and setting: the same measure for `CC(C)(C(=O)O)c1ccc(C(O)CCCN2CCC(C(O)(c3ccccc3)c3ccccc3)CC2)cc1` (stereo not given): “inactive”; for `CCCCCCCCCCCCSCCOCCO`: “inactive”.
For `Nc1ccc(C(=O)Oc2ccccc2)c(O)c1`, the Potency entry is “inactive”.
The same measure, in the same setting: next, `O=S(=O)(O)c1cc(Cl)c(Cl)cc1Cl`: “inactive”; `CCn1nc(Cc2ccccc2)cc1C1CCN(C[C@H]2C[C@H](N(C)[C@@H](C(=O)O)C(C)C)C[C@@H]2c2cccc(F)c2)CC1`: “inactive”.
For `O=C(O)c1ccc(O)c(O)c1`, the Potency entry was “inactive”.
In the case of `COc1ccc(/C(C)=C/C(=O)O)c(OC)c1`, the Potency result was “inactive”.
With `Oc1ccc(Oc2ccccc2)cc1`, the Potency entry is “inactive”.
As to `CC1(C)CC(=O)CC(C)(C)N1`, the Potency entry is “inactive”.
On the same count and under the same terms, next, `O=c1[nH]nc(-c2ccc([N+](=O)[O-])o2)o1`: “inactive”; `O=[N+]([O-])c1cccc(I)c1`: “inactive”.
Consider `CCCCCCCCCCCCCCCCCCCl`, for which the activity change, negative = inhibition was -0.369% [at 8.39 µM].
Regarding `CC(Cc1ccccc1)(NC(=O)CN)c1ccccc1` (stereo not given), the Potency entry was “inactive”.
On the same count and under the same terms, next, `COc1ccc(/C=C/c2cc(OC)cc(=O)o2)cc1`: “inactive”; `O=C1CCCN1CCO`: “inactive”.
`COc1cc(C)c(Cc2cnc(N)nc2N)cc1OC`: the Potency result is “inactive”.
Still for that read-out and setting: next, `CCCCOC(=O)CC#N`: “inactive”; `CC(=O)c1ccc(Cl)c(Cl)c1Cl`: “inactive”; `Cc1ccc2c(Cl)cc(Cl)c(O)c2n1`: “inactive”.
For the molecule `OCCCO`, the Potency result was “inactive”.
The same measure, in the same setting: next, `Cc1c(N=C=O)cccc1N=C=O`: “inactive”; `S=c1[nH][nH]c(=S)s1`: “inactive”; `O=Cc1ccc([N+](=O)[O-])cc1`: “inactive”.
Regarding `Cc1c(Cl)cccc1Nc1ccccc1C(=O)O`, the Potency entry was “inactive”.
Turning to `CC(C)=CCC[C@H](C)CCO`, the Potency entry was “inactive”.
With `CCOc1cc(OCC)c(C(C)=O)cc1OCC`, the Potency result is “inactive”.
`CC(C)(C)c1cc(C=O)cc(C(C)(C)C)c1O`: the Potency result was “inactive”.
Still for that read-out and setting: next, `CC(C)CCCCCOC(=O)CS`: “inactive”; `CC(COc1ccccc1)NC(C)C(O)c1ccc(O)cc1` (stereo not given): “inactive”; `O=C(C1CCCCC1)N1CC(=O)N2CCCc3ccccc3C2C1` (stereo not given): “inactive”.
The same measure, in the same setting: the same measure for `CCN(CCCCOC(=O)c1ccc(OC)c(OC)c1)C(C)Cc1ccc(OC)cc1` (stereo not given): “inactive”; for `Clc1cccc(C(c2ccc3nc[nH]c3c2)n2ccnc2)c1` (stereo not given): “inactive”.
Still for that read-out and setting: the same measure for `CC(O)CN` (stereo not given): “inactive”; for `COc1ccc(C(=O)Nc2ccccc2)cc1[N+](=O)[O-]`: “inactive”; for `Nc1ccc(F)cc1F`: “inactive”.
`O=C(N[C@@H](Cc1ccccc1)[C@@H](O)C(=O)N1C[C@@H](O)[C@@H](O)C1)c1cc2cc(Cl)ccc2[nH]1`: the Potency result is “inactive”.
The same measure, in the same setting: the same measure for `OCCc1ccncc1`: “inactive”; for `O=C(OCCOCCOCCOC(=O)c1ccccc1)c1ccccc1`: “inactive”.
